Bioassay records deposited in PubChem by several laboratories.
eIF4E-4G inh: eIF4E/eIF4G interaction inhibition in translation initiation; P63073+Q04637; TR-FRET eIF4E-eIF4GI(517-606) binding, 2 h; inhibition, % at 21.7 µM; actives 0.37% (n = 220,000);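 active = inhibition above about 30%, limit read from the data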
Target sequence (P63073 whole entry, looked up): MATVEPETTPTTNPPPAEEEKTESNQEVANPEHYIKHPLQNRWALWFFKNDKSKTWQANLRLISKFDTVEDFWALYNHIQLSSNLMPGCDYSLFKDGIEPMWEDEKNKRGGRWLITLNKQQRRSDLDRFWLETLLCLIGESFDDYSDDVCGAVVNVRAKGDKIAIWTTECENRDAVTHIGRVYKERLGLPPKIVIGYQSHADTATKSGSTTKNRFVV
Target sequence (Q04637 whole entry, looked up): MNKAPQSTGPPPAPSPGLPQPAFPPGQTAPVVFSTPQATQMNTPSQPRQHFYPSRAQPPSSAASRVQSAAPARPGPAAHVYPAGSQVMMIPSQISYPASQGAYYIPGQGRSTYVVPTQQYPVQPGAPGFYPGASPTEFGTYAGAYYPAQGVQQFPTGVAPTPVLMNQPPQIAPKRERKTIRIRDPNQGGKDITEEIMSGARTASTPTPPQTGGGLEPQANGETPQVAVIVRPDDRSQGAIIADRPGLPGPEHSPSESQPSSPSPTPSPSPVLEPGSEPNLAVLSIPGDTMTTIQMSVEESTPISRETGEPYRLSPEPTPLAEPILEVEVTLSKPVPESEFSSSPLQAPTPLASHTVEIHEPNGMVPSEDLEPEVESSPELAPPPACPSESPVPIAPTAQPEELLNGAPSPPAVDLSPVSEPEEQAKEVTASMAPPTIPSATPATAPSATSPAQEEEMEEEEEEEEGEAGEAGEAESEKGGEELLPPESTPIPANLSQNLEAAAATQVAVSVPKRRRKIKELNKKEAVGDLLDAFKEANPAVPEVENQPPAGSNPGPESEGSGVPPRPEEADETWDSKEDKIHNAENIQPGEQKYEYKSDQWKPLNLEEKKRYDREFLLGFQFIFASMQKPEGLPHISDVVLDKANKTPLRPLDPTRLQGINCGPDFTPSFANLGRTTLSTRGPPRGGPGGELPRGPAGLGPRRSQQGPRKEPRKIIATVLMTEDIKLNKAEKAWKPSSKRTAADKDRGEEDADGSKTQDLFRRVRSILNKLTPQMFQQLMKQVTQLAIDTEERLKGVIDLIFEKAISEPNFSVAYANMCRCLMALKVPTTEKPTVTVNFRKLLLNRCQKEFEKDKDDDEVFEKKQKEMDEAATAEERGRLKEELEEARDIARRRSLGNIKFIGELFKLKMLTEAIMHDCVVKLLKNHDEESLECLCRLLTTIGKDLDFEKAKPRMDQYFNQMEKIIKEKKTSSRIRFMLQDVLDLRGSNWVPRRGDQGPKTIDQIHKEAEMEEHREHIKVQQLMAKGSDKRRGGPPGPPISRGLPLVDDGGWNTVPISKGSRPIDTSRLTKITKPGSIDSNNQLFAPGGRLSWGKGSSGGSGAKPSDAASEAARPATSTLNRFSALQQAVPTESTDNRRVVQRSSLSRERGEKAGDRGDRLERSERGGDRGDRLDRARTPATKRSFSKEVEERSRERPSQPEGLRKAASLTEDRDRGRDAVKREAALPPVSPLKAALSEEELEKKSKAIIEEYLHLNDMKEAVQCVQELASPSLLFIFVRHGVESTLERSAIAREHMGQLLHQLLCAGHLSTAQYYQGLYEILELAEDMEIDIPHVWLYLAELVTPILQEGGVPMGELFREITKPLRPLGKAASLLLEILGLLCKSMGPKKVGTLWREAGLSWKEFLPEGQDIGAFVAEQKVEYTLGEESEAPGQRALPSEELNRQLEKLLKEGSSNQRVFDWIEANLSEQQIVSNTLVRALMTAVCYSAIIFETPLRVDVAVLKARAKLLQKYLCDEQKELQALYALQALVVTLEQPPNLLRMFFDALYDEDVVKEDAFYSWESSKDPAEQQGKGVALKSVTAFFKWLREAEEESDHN
PABP polyA inh: PABP-poly(A) binding inhibition. P11940. PABP-poly(A) RNA binding, fluorescence polarization. calls only at 35 µM. actives 1% (n = 290,000). AID 2014;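 note: calls also rest on retests at 20 µM and on dose response follow-up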
eIF4H FP inh: inhibitors of RNA binding by human eIF4H. eIF4H fluorescence polarization binding assay. inhibition, % at 35 µM. actives 0.94% (n = 290,000);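 note: calls also rest on retests at 20 µM and on dose response follow-up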
PABP1 MLLE inh: blocks PAM2 peptide binding to the PABP1 MLLE domain; P11940; GST-MLLE / FITC-PAM2 fluorescence polarization; inhibition, % at 20 µM; actives 0.36% (n = 360,000); AID 588489; in the data active = inhibition above about 35%, passing the limit was not always enough
PERK inhibitor: blocks human PERK kinase; actives 0.17% (n = 220,000); Q9NZJ5; AID 1416; inhibition, % at 5.6 µM; CHO PERK-DD fusion, SEAP luminescence translation reporter;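 active = inhibition above the mean inhibition of all tested compounds plus 3 SD, set separately per screening campaign, cut at about 2.9% in these data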;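 note: PERK kinase domain activated by AP20187 dimerizer at 100 nM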
Of the large screens only hits and unclear results are named; the others gave an inactive call; [ ] = remark or other dose. This is a sample that favours compounds with a hit; in the whole collection about 1.6% have one here. Unless noted, the rule behind the calls is not given here.

O=[N+]([O-])c1ccc(/C=C/C2=NN(c3ccccc3)C(c3ccco3)C2)cc1 (centres undefined)	none
COc1cccc(C(=O)Nc2cc(OC)ccc2NC(=O)c2ccco2)c1	none (no result: eIF4E-4G inh, PERK inhibitor)
O=C(Nc1nnc([C@@H]2C[C@H](O)[C@@H](CO)O2)s1)c1ccc(Oc2ccccc2)cc1	none (no result: eIF4E-4G inh, PABP polyA inh, eIF4H FP inh, PERK inhibitor)
COc1ccc(NC(=S)Nc2cccc(C(C)=O)c2)cc1OC	none
O=C1/C(=C/c2cccs2)SC(=S)N1NS(=O)(=O)c1ccccc1	none
N#Cc1ccc(Cl)cc1NC(=O)CSc1nc2nc(-c3cccs3)cc(C(F)(F)F)c2c(=O)[nH]1	eIF4E-4G inh 30.9 (no result: PABP1 MLLE inh)
COc1ccc(CCN2C(=O)/C(=C\c3ccco3)SC2=S)cc1OC	PABP polyA inh active, eIF4H FP inh 63
O=C1CC(SC(=S)C2CCCC2=O)C(=O)N1 (centres undefined)	PABP1 MLLE inh 46 (no result: eIF4E-4G inh, PABP polyA inh, eIF4H FP inh, PERK inhibitor)
Cc1ccc(S(=O)(=O)CCC(=O)NCc2ccccc2Cl)cc1	eIF4E-4G inh 60
O=C(Nc1nnc(C2CCCCC2)s1)C1CC(=O)N(c2ccccc2)C1 (centres undefined)	none (no result: eIF4E-4G inh, PERK inhibitor)
CC(=O)Nc1ccc(S(=O)(=O)N(C)CC(=O)OCC(=O)N(C)c2ccccc2)cc1	none (no result: eIF4E-4G inh, PERK inhibitor)
Cc1cccc2c3c([nH]c12)CCNC3	none (no result: eIF4E-4G inh, PERK inhibitor)
O=C1NN(c2ccccc2)C(=O)/C1=C/c1ccc(-c2ccc(C(=O)O)cc2)o1	PABP polyA inh active, eIF4H FP inh 68 (no result: eIF4E-4G inh, PERK inhibitor)
Cc1cccn2c(=O)c3cc(C(=O)NCc4ccco4)c(=N)n(CCOCCO)c3nc12	PABP1 MLLE inh 58 (no result: PABP polyA inh, eIF4H FP inh)
CCc1ccccc1NCC(=O)Nc1ccccc1C(=O)OC	eIF4H FP inh active
O=C(/C=C/c1ccco1)Oc1ccc(C(=S)N2CCOCC2)cc1	PABP polyA inh active, eIF4H FP inh 97.4
C#Cc1ccc([C@@H]2C=C(C(=O)OCC=C)O[C@H](OCC)[C@H]2CCCO)cc1	eIF4H FP inh 87.8
Cc1ccc(/C=C/c2ccc(=O)n(Cc3ccc(Cl)cc3Cl)n2)cc1	PERK inhibitor 3.0
CC(=O)Nc1ccc(C(=O)CSc2ncn(-c3ccccc3)n2)cc1	PABP1 MLLE inh 41
CC1=NN2C(=N)/C(=C\c3cc(C)n(Cc4ccccc4)c3C)C(=O)N=C2S1	none
Cc1ccc(N(C(C)C(=O)Nc2ccc(S(=O)(=O)N3CCOCC3)cc2)S(C)(=O)=O)cc1 (centres undefined)	PABP polyA inh active, eIF4H FP inh inconclusive
CCOc1ccc(NC(=O)C2CC(=O)N(c3ccc4c(c3)OCCO4)C2)cc1OCC (centres undefined)	none (no result: eIF4E-4G inh, PABP polyA inh, eIF4H FP inh, PERK inhibitor)
CC(C)(O)CCCC(C)(O)c1ccc(C(=O)O)cc1O (centres undefined)	eIF4H FP inh 84 (no result: PERK inhibitor)
N#C/C(=C\c1ccc(Cl)cc1)c1nc2ccccc2o1	PABP polyA inh active, eIF4H FP inh 81
C/C=C(\C)C(=O)Nc1cccc(C2=NOC3(C2)C[C@@H](C(N)=O)N(C(=O)/C(C)=C/C)C3)c1 (some centres undefined)	eIF4E-4G inh 96 (no result: PERK inhibitor)
Cc1nc(-c2ccccc2)cc(-c2ccccc2)n1	none (no result: eIF4E-4G inh, PABP polyA inh, eIF4H FP inh, PERK inhibitor)
Cc1oc2c(cc(NS(=O)(=O)c3ccc(F)cc3)c3ccccc32)c1C(=O)O	none (no result: eIF4E-4G inh, PERK inhibitor)
O=C(O)c1ccc(N=Nc2c(O)ccc3ncccc23)cc1	PABP polyA inh active, eIF4H FP inh 90 (no result: eIF4E-4G inh, PERK inhibitor)
CC(=O)c1c(C)oc2ccc(NS(=O)(=O)c3ccc(C)cc3)cc12	none (no result: eIF4E-4G inh, PERK inhibitor)
Cc1cccc(OCCCC(=O)Nc2ccc(S(N)(=O)=O)cc2)c1	none
N#C/C(=C\c1ccncc1)c1nc2ccccc2o1	eIF4E-4G inh 96
CC(C)CCN1C(=O)c2ccc(C(=O)N3CCCCC3)cc2C1=O	none (no result: eIF4E-4G inh, PABP polyA inh, eIF4H FP inh, PERK inhibitor)
O=S(=O)(NCc1ccc(F)cc1)c1ccc(-n2cccn2)cc1	none (no result: eIF4E-4G inh, PERK inhibitor)
COCCSc1nnc(-c2cccc(C#N)c2)n1C	PERK inhibitor 3.3
COc1cc(C(=S)N2CCOCC2)cc(OC)c1OS(=O)(=O)c1ccc(C)cc1	PABP1 MLLE inh 42 (no result: eIF4E-4G inh, PERK inhibitor)
Cc1ccc(C)c(Cn2c(C)nc3c(sc(=S)n3-c3ccccc3)c2=O)c1	none
CC(/C=C/c1ccco1)=N\NC(=O)CNc1cccc(C)c1	PABP polyA inh active, eIF4H FP inh 95.1
CN(C)c1cc(Nc2ccc(O)cc2)c([N+](=O)[O-])c2nonc12	none
CC(C)CNC(=O)c1cc(S(=O)(=O)N2CCOCC2)ccc1N1CCCC1	none (no result: eIF4E-4G inh, PERK inhibitor)
NC(=O)c1ccc(N2CCC(C(N)=O)CC2)c([N+](=O)[O-])c1	PABP polyA inh active, eIF4H FP inh 93
C/C(=N\NC(=O)Cc1ccc(Cl)cc1)c1ccccc1O	none (no result: eIF4E-4G inh, PERK inhibitor)
COc1cccc(CN(C)C(=O)c2ccc(Cl)c(S(=O)(=O)N3CCCCCC3)c2)c1OC	none (no result: eIF4E-4G inh, PABP polyA inh, eIF4H FP inh, PERK inhibitor)
CCN(CC)S(=O)(=O)c1ccc(Cl)c(C(=O)Nc2cccnc2)c1	none (no result: eIF4E-4G inh, PERK inhibitor)
O=C(CSc1ccccc1C(=O)O)NC1CCCCCCC1	none
Cc1cc(C)nc(S/C=C/C(=O)c2ccccc2F)n1	PABP1 MLLE inh 42
Cc1ccc(C2CC(=O)Oc3cc(O)ccc32)cc1 (centres undefined)	PABP polyA inh active, eIF4H FP inh 50
CCn1cc(C(=O)O)c(=O)c2cc(S(=O)(=O)N(C)C)ccc21	PERK inhibitor 3.2
O=C(N/N=C/c1sc(=O)[nH]c1-[n+]1ccc2ccccc2c1)c1ccccc1[O-]	none (no result: eIF4E-4G inh, PABP polyA inh, eIF4H FP inh, PERK inhibitor)
CC(=O)c1ccc(N2CCN(C(=O)CCC(=O)Nc3ccc4nc(N5CCN(C)CC5)cc(C)c4c3)CC2)cc1	none (no result: eIF4E-4G inh, PERK inhibitor)
O=C(NCCCN1CCCCC1)c1ccc(CS(=O)c2ccc(F)cc2)o1 (centres undefined)	none (no result: eIF4E-4G inh, PERK inhibitor)
C[C@H]1CN([C@@H](C)CO)C(=O)Cc2cc(NC(=O)CCC(F)(F)F)ccc2O[C@H]1CN(C)S(=O)(=O)c1ccc(Cl)cc1	none (no result: eIF4E-4G inh, PABP polyA inh, eIF4H FP inh, PERK inhibitor)
CC(=O)c1ccc(NC(=O)c2cc(C)nc3ccccc23)cc1	none (no result: eIF4E-4G inh, PERK inhibitor)
CC1(OC(=O)C2CCCC2)C(=O)C=C2C=C(c3ccsc3)N(CCN3CCOCC3)C=C2C1=O (centres undefined)	PABP polyA inh active (no result: PABP1 MLLE inh, PERK inhibitor)
CC(=O)Nc1ccc(NC(=O)CSc2nc3nc(-c4cccs4)cc(C(F)(F)F)c3c(=O)[nH]2)cc1	none
O=C(NN1CCOCC1)c1ccc(F)cc1	none (no result: eIF4E-4G inh, PERK inhibitor)
O=S(=O)(Nc1ccc2c(c1)OCO2)c1ccc(Cl)cc1F	none (no result: eIF4E-4G inh, PABP polyA inh, eIF4H FP inh, PERK inhibitor)
O=[N+]([O-])c1c(Nc2ccc(O)cc2)cc(Cl)c2nonc12	PABP1 MLLE inh 39 (no result: eIF4E-4G inh, PERK inhibitor)
Cc1ccc(COC(=O)CCN=C2NS(=O)(=O)c3ccccc32)cc1	none (no result: eIF4E-4G inh, PABP polyA inh, eIF4H FP inh, PERK inhibitor)
Cc1ccc(CN2C(=O)N/C(=C/c3ccc(-c4ccc(C(=O)O)cc4)o3)C2=O)cc1	PABP polyA inh active, eIF4H FP inh 69
COc1ccc(CCNC(=O)Cn2cnc3c(cnn3-c3ccccc3Cl)c2=O)cc1OC	eIF4E-4G inh 31[fluorescence artefact?]
C=CCn1c(COc2cccc(C)c2)nnc1SCn1nnc2ccccc2c1=O	none
